Of roughly 8,800 targets only a part is listed; those with a hit were picked by preference. About 0.5% of all pairs of compound and target were hits. Unmarked numbers belong to inactive results.
Columns and labels:
Assay in all cases: log2 fold change, soluble protein after heating vs DMSO (PISA); higher = thermal stabilisation; K562 lysate, 10 uM; active = over 0.2 and 3.5 SD of the protein, either way, in both replicates (recomputed)
vemurafenib = compound: CCCS(=O)(=O)Nc1ccc(F)c(C(=O)c2c[nH]c3ncc(-c4ccc(Cl)cc4)cc23)c1F [vemurafenib]
Summary of the method: (§1)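 Soluble protein was defined as the supernatant remaining after 21,000xg for 90 min, following pooling of heated aliquots and adjustment to 0.5% NP-40 at 4°C. Before that, crude K562 extract at 1 mg/mL protein in PBS pH 7.4 with 1 mM MgCl2 was treated with 10 μM compound for 30 min and heated for 3 min across 48°C-58°C. Quantification used TMTpro 16plex LC-MS/MS with channel sums equalised, and values are log-two fold changes in thermal stability relative to solvent controls from duplicates.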

[1] = compound: CCCS(=O)(=O)Nc1ccc(F)c(C(=O)c2c[nH]c3ncc(Cl)cc23)c1F
Summary of the method: as §1

barasertib = compound: CCN(CCCOc1ccc2c(Nc3cc(CC(=O)Nc4cccc(F)c4)[nH]n3)ncnc2c1)CCOP(=O)(O)O [barasertib]
Summary of the method: as §1

[2] = compound: CC[C@@H]1C(=O)N(C)c2cnc(Nc3ccc(C(=O)NC4CCN(C)CC4)cc3OC)nc2N1C1CCCC1
Summary of the method: as §1

volasertib = compound: CC[C@@H]1C(=O)N(C)c2cnc(Nc3ccc(C(=O)N[C@H]4CC[C@H](N5CCN(CC6CC6)CC5)CC4)cc3OC)nc2N1C(C)C [volasertib]
Summary of the method: as §1

[3] = compound: CCn1c(C(=O)N(C2CC2)C2CC2)cc2c3c(ncn3C)c(Nc3cc(C)n(C)n3)nc21
Summary of the method: as §1

[4] = compound: CCn1cc(-c2ccnc3[nH]c(-c4cccc(CN(C)C)c4)cc23)c(-c2ccc(NC(=O)N(C)C)cc2)n1
Summary of the method: as §1

[5] = compound: CN1CCC(CNc2ccc3ncc(-c4cccc(OC(F)(F)F)c4)n3n2)CC1
Summary of the method: as §1

saracatinib = compound: CN1CCN(CCOc2cc(OC3CCOCC3)c3c(Nc4c(Cl)ccc5c4OCO5)ncnc3c2)CC1 [saracatinib]
Summary of the method: as §1

sotrastaurin = compound: CN1CCN(c2nc(C3=C(c4c[nH]c5ccccc45)C(=O)NC3=O)c3ccccc3n2)CC1 [sotrastaurin]
Summary of the method: as §1

alvocidib = compound: CN1CC[C@H](c2c(O)cc(O)c3c(=O)cc(-c4ccccc4Cl)oc23)[C@H](O)C1 [alvocidib]
Summary of the method: as §1

Tubastatin A = compound: CN1CCc2c(c3ccccc3n2Cc2ccc(C(=O)NO)cc2)C1 [Tubastatin A]
Summary of the method: as §1

[6] = compound: CNC(=O)C1=CC=CC=C1NC2=NC(=NC=C2Cl)NC3=C(C=C(C=C3)N4CCOCC4)OC
Summary of the method: as §1

defactinib = compound: CNC(=O)c1ccc(Nc2ncc(C(F)(F)F)c(NCc3nccnc3N(C)S(C)(=O)=O)n2)cc1 [defactinib]
Summary of the method: as §1

[7] = compound: CNc1nc(-c2ccc3c(N)n[nH]c3c2)cc(N2C[C@@H](C(=O)NC3CCCCC3)CC[C@H]2C)n1
Summary of the method: as §1

encorafenib = compound: COC(=O)N[C@@H](C)CNc1nccc(-c2cn(C(C)C)nc2-c2cc(Cl)cc(NS(C)(=O)=O)c2F)n1 [encorafenib]
Summary of the method: as §1

[8] = compound: COC(=O)[C@H](CCSC)NC(=O)C1=C(C=C(C=C1)NC[C@H](CS)N)C2=CC=CC=C2
Summary of the method: as §1

alisertib = compound: COc1cc(Nc2ncc3c(n2)-c2ccc(Cl)cc2C(c2c(F)cccc2OC)=NC3)ccc1C(=O)O [alisertib]
Summary of the method: as §1

[9] = compound: COc1cc2nc(-c3cc(F)ccc3O)nc(N[C@@H]3CNC[C@H]3C(C)(C)O)c2cc1OC
Summary of the method: as §1

gefitinib = compound: COc1cc2ncnc(Nc3ccc(F)c(Cl)c3)c2cc1OCCCN1CCOCC1 [gefitinib]
Summary of the method: as §1

UniProt Q86WJ1, sequence (Q86WJ1 whole entry, looked up): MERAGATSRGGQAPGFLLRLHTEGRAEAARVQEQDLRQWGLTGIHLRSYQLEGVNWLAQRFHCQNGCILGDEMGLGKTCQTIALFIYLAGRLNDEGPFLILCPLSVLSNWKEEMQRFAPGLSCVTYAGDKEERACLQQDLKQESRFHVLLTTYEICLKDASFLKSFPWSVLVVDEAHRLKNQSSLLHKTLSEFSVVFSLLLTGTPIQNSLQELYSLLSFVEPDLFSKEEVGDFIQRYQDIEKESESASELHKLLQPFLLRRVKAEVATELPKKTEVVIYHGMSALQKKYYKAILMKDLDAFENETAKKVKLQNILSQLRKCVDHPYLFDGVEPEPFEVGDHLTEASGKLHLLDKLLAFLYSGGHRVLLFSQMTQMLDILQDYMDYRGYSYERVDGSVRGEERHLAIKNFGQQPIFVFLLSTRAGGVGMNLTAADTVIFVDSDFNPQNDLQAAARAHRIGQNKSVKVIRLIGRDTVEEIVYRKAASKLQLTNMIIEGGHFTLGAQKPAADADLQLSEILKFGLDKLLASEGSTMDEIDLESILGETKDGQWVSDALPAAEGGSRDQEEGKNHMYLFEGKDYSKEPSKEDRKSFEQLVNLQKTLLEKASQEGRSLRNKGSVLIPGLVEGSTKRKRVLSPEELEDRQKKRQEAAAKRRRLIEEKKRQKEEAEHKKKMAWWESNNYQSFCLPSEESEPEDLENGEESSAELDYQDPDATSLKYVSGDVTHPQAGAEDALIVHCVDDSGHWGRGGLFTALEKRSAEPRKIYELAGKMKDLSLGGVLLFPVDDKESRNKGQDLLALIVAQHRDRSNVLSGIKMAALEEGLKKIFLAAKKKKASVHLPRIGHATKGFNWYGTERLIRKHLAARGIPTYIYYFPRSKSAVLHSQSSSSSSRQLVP
UniProt O75794, sequence (O75794 whole entry, looked up): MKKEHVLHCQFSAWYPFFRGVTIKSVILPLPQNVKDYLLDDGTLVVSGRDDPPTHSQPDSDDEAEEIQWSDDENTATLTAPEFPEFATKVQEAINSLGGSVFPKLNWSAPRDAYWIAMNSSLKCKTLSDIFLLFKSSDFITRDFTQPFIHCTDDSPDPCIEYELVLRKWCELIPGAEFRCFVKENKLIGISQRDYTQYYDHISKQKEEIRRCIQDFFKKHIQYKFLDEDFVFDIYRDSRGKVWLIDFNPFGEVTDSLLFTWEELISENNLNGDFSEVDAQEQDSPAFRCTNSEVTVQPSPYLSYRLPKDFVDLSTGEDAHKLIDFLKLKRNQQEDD
UniProt Q96JB5, sequence (Q96JB5 whole entry, looked up): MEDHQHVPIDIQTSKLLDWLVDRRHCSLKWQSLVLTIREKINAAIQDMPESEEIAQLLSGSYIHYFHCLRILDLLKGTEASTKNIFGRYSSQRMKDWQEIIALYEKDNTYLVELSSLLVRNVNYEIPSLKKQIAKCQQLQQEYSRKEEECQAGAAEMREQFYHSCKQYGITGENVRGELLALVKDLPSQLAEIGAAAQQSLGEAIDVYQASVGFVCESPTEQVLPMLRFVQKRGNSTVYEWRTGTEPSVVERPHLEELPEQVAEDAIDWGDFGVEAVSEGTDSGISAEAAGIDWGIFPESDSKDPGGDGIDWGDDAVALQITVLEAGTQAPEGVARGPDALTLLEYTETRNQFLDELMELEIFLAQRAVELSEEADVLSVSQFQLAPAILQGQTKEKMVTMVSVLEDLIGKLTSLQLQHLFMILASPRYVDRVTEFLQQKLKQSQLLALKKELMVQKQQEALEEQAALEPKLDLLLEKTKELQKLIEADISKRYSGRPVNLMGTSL
UniProt P21953, sequence (P21953 whole entry, looked up): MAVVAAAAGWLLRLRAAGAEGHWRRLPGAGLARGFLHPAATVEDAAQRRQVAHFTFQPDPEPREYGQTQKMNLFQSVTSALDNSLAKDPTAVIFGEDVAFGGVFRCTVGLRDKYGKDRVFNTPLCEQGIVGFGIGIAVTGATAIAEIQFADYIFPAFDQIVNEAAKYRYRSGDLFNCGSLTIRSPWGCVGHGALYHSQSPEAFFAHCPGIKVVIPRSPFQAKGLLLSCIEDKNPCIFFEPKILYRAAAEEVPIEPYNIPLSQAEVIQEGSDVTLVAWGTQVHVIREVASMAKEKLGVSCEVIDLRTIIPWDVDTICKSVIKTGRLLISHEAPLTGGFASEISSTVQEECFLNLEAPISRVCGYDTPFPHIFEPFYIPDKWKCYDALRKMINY
UniProt Q96B23, sequence (Q96B23 whole entry, looked up): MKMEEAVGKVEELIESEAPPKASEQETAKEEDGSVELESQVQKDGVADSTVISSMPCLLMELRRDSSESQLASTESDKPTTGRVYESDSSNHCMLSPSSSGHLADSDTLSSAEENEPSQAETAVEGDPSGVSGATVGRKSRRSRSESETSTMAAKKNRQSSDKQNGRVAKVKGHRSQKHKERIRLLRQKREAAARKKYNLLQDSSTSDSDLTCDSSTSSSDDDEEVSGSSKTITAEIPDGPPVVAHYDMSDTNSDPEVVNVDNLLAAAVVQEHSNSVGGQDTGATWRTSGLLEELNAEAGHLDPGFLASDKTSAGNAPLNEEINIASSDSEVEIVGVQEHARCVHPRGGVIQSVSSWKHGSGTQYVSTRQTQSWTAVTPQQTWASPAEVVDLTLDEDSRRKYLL
UniProt P42574, sequence (P42574 whole entry, looked up): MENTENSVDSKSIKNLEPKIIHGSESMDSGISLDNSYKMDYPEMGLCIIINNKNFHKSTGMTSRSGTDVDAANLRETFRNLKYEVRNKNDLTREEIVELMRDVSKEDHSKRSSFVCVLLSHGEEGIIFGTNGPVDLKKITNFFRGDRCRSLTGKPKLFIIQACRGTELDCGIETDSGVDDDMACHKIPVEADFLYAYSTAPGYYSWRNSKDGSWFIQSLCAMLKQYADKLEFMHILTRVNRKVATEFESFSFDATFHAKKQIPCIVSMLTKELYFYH
UniProt Q14692, sequence (Q14692 whole entry, looked up): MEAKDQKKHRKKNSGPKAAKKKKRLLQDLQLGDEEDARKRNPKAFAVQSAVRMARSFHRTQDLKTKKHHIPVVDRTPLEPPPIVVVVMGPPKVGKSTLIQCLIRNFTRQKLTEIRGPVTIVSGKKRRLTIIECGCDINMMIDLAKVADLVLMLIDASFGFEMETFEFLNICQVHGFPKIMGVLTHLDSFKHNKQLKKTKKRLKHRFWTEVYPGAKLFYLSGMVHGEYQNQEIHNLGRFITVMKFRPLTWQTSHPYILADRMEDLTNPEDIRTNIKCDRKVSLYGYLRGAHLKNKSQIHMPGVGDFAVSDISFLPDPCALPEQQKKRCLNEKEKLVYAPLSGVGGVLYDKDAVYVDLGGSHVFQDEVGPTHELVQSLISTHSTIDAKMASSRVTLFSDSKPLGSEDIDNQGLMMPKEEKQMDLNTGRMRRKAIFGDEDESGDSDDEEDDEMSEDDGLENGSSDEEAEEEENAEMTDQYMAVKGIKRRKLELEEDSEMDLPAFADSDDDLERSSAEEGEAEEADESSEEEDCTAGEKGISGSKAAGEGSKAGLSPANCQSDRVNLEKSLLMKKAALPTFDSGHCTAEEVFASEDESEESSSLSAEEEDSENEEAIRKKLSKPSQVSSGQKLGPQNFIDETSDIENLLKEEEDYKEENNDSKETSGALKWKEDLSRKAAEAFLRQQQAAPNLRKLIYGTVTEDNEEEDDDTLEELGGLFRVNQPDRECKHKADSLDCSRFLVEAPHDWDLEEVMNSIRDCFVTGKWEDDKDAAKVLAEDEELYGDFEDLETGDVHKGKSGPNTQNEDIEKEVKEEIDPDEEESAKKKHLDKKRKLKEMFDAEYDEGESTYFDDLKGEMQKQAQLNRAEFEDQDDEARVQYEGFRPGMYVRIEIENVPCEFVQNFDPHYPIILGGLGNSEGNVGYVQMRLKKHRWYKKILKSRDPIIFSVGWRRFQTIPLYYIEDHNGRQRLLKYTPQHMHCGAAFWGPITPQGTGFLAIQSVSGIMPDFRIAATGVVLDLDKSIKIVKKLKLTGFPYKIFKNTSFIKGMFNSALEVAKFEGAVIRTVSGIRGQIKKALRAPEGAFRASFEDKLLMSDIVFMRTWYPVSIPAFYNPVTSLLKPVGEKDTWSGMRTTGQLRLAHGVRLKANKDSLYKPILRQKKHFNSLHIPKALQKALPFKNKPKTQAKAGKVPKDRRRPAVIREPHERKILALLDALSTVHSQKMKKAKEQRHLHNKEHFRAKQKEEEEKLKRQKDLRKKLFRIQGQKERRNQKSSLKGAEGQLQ
UniProt Q7Z3E2, sequence (Q7Z3E2 whole entry, looked up): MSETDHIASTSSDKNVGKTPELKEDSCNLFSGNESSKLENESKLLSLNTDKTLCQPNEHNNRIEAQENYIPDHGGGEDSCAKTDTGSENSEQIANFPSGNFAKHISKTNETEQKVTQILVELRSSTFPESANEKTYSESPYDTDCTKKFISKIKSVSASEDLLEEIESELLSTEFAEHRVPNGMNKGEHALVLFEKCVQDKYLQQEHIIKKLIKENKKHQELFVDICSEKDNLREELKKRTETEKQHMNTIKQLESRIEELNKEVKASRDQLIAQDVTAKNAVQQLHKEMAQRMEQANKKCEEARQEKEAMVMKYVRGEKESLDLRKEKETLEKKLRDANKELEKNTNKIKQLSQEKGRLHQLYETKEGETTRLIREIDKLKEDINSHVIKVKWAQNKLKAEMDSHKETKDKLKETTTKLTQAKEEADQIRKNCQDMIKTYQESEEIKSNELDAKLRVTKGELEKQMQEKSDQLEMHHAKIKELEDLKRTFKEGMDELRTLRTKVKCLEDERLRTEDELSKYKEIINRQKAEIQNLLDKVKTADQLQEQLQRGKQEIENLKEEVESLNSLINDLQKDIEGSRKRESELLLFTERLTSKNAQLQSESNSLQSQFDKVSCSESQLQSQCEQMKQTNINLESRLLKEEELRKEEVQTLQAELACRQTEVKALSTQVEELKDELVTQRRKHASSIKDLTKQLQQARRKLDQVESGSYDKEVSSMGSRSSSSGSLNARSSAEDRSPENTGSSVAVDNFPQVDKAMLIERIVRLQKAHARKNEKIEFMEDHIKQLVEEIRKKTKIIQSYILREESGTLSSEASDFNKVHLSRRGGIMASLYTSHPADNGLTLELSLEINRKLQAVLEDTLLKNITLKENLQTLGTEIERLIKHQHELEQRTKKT

Target	log2 fold change (vemurafenib)	log2 fold change [1]	log2 fold change (barasertib)	log2 fold change [2]	log2 fold change (volasertib)	log2 fold change [3]	log2 fold change [4]	log2 fold change [5]	log2 fold change (saracatinib)	log2 fold change (sotrastaurin)	log2 fold change (alvocidib)	log2 fold change (Tubastatin A)	log2 fold change [6]	log2 fold change (defactinib)	log2 fold change [7]	log2 fold change (encorafenib)	log2 fold change [8]	log2 fold change (alisertib)	log2 fold change [9]	log2 fold change (gefitinib)
CARHSP1 (UniProt Q9Y2V2)	0.032	-0.015	0.024	0.033	-0.024	-0.061	-0.02	0.044	0	-0.042	0.031	0.065	0.009	-0.033	0.078	-0.013	-0.055	-0.014	0.01	-0.029
C18orf25 (UniProt Q96B23)	-0.014	0.014	0.004	0.1	-0.013	-0.059	-0.035	0.015	-0.032	0.009	-0.014	0.123	0.034	0.084	0.041	-0.005	-0.067	0.019	-0.027	0.029
AURKAIP1 (UniProt Q9NWT8)	0.043	-0.124	0.055	0.071	0.043	-0.129	-0.027	0.129	0.023	-0.055	0.026	0.219	-0.02	0.083	0.072	0.077	-0.057	0.067	0.098	-0.032
CCDC186 (UniProt Q7Z3E2)	-0.007	0.069	-0.029	0.069	0.031	0.019	0.332 (active)	-0.033	-0.003	-0.054	0.056	0.004	0.062	-0.012	-0.029	0.067	-0.004	0.015	0.004	0.055
CDC7 (UniProt O00311)	0.065	0.073	-0.005	0.039	-0.097	-0.003	-0.01	-0.073	0.004	0.036	-0.081	-0.112	0.077	0.007	0.042	0.011	0.078	-0.059	-0.04	-0.036
BMS1 (UniProt Q14692)	-0.038	0.023	0.127	-0.027	-0.018	0.012	-0.054	0.006	-0.004	0.005	-0.016	-0.024	0.042	0.053	0.007	0.075	0.01	0.035	-0.01	-0.042
C3 (UniProt P01024)	-0.02	0.042	0.059	0.07	0.009	-0.096	-0.134	0.039	0.001	0.014	-0.027	0.051	0.041	0.01	0.008	0	0.054	-0.031	-0.005	0.05
CDK1 (UniProt P06493)	0.012	-0.017	-0.029	-0.041	-0.037	-0.006	-0.056	-0.049	0.016	-0.002	0.036	-0.032	-0.017	-0.035	-0.021	0.011	0.036	0.002	0.328 (active)	-0.03
CHD1L (UniProt Q86WJ1)	0.033	0.011	0.062	-0.029	-0.09	0.024	-0.053	-0.054	0	-0.001	0.012	-0.16	-0.003	-0.001	-0.025	0.013	0.114	0.018	-0.002	0.006
CDC123 (UniProt O75794)	-0.052	0.014	0.04	-0.12	-0.05	0.032	0.018	-0.021	0.012	0.013	0.019	-0.125	0.009	0.007	-0.03	0.018	0.136	-0.004	-0.023	-0.001
C18orf32 (UniProt Q8TCD1)	0.164	-0.044	-0.019	0.125	0.054	0.054	-0.073	0	0.006	-0.112	0.049	0.035	0.084	0.144	0	0.168	-0.316	0.043	-0.019	-0.249
CDK5RAP3 isoform 4 (UniProt Q96JB5)	0.023	0.013	0.022	-0.008	-0.051	0.029	-0.313 (active)	0.216	-0.002	-0.021	-0.118	0.038	-0.007	-0.021	0.021	0.007	0.094	0.006	0.026	-0.024
CES2 isoform 4 (UniProt O00748)	0.03	-0.024	-0.052	-0.012	0.004	-0.046	0.002	0.034	-0.001	-0.017	0.021	-0.065	0.09	-0.111	0.219	0.075	0.01	-0.084	-0.002	-0.061
CASP3 (UniProt P42574)	0.002	0.015	-0.024	0.034	0.013	-0.011	0.279 (active)	-0.049	-0.036	-0.013	0.045	0.056	0.066	0.008	0.064	0.011	-0.061	-0.037	0.001	-0.001
ATM (UniProt Q13315)	-0.063	-0.004	0.041	0.005	-0.078	0.021	-0.089	0.071	-0.011	0.032	-0.048	0.013	0.013	0.105	-0.005	-0.031	0.087	-0.01	0.078	0.022
BCKDHB (UniProt P21953)	0.068	0.032	0.065	-0.102	-0.079	-0.064	0.022	-0.02	-0.012	0.129	0.062	0.011	0.008	-0.008	-0.031	-0.074	0.107	-0.019	-0.015	-0.024
